Data on 91 compounds can be found in PubChem BioAssay AID1892 (NMMLSC, 2009).

Hit rate of the full screen: of about 5,900 compounds, about 140 (2.4%) were called active. This is one part of a sample in which actives are shown more often than they occur. No stated cut-off is given here; in the data, active means binding response below about 16% or above about 210%; inactive means in between.

The test has as its target Mitogen-activated protein kinase kinase kinase 2 (Homo sapiens) (UniProt Q9Y2U5). Briefly: modulators of MEK5 binding to wildtype MEKK2, confirmation, biochemical, single concentration, multiplex bead flow cytometry (AID 1892). As to conditions: Alexa488-MEK5 binding to MEKK2 WT, at 10 µM, actives lie on both sides. (A flow cytometer gives signals particle by particle.)
For the compound `COc1cc(CC(=O)N/N=C/c2ccccc2)c([N+](=O)[O-])cc1OC`, the binding response (% of control) was 99% (inactive).

For `COc1ccc(NC(=O)Cn2nnc(C(=O)NCCc3ccc(OC)c(OC)c3)c2N)cc1`, the binding response (% of control) was 98% (inactive).

Turning to `C=CCn1c(P(C)(=O)O)nc2ccccc21`, the binding response (% of control) is 95% (inactive).

As to `Cc1ccc(N2C(=O)CC(N3CCSCC3)C2=O)c(C)c1` (stereo unspecified), the binding response (% of control) was 103% (inactive).

With `Cc1nn(-c2ccccc2)c(C)c1NC(=O)CCl`, the binding response (% of control) is 95% (inactive).

As to `COc1ccc(CC(=O)N2N=C(C)CC2(O)C(F)(F)F)cc1` (stereo unspecified), the binding response (% of control) was 96% (inactive).

In the case of `CCOc1cc(C2C(C(=O)OC)=CN(C3CCCC3)C=C2C(=O)OC)cc(Br)c1O`, the binding response (% of control) was 108% (inactive).

Turning to `O=C(Nc1ccn(Cc2ccccc2)n1)c1cccc(F)c1`, the binding response (% of control) was 105% (inactive).

Regarding `O=C(COC(=O)CNC(=O)c1ccco1)Nc1ccc(F)cc1`, the binding response (% of control) was 98% (inactive).

With `Cc1cc(C)nc(-n2ncc3c2CC(c2ccc(C(C)C)cc2)CC3=O)n1` (stereo unspecified), the binding response (% of control) is 102% (inactive).

Take `CCOC(=O)CN(C)S(=O)(=O)c1ccc(-c2cc(C(=O)OC)sc2C(F)(F)F)cc1`: the binding response (% of control) is 101% (inactive).

For `Cc1[nH]c2ccc(S(N)(=O)=O)cc2c1C`, the binding response (% of control) is 97% (inactive).

Take `O=C(NCCCN1CCN(c2ccc(F)cc2)CC1)Nc1ccc([N+](=O)[O-])cc1`: the binding response (% of control) was 129% (inactive).

Consider `CC(C)(C)c1nnc(NC(=O)C2c3ccccc3Oc3ccccc32)s1`, for which the binding response (% of control) was 93% (inactive).

For `COc1cc(Br)c(-c2sc(Nc3ccccc3)n[n+]2-c2ccccc2)cc1OC`, the binding response (% of control) was 134% (inactive).

`N#C/C(=C\C1=C(N2CCOCC2)C(=C\c2ccccc2)/CC1)C(=O)Nc1ccccc1F`: the binding response (% of control) was 10% [inhibitor] (active).

For the compound `COc1cccc(OC)c1C(=O)Nc1ccc(Cc2ccncc2)cc1`, the binding response (% of control) was 100% (inactive).

Take `CN1CCN(/N=C/c2ccc(C#N)cc2)CC1`: the binding response (% of control) is 92% (inactive).

Turning to `COc1ccc(C2CC(=O)Nc3cc(C)c(C)cc32)c(OC)c1OC` (stereo unspecified), the binding response (% of control) is 101% (inactive).

Consider `COc1ccc(CCNC(=O)CSc2nnc3ccc(-c4ccncc4)nn23)cc1`, for which the binding response (% of control) is 102% (inactive).

Consider `C/C=C/c1ccc(OCCCCN2CCC(C)CC2)c(OC)c1`, for which the binding response (% of control) is 109% (inactive).

Regarding `CC(=O)N1CCN(S(=O)(=O)c2ccc(C)c([N+](=O)[O-])c2)C1C(C)C` (stereo unspecified), the binding response (% of control) was 97% (inactive).

As for `COc1ccccc1N=C(C)C1=C(O)COC1=O`, the binding response (% of control) is 106% (inactive).

For the compound `COc1cccc(OCC(=O)NNC(=O)c2cnccn2)c1`, the binding response (% of control) is 98% (inactive).

In the case of `Cn1c(SCc2nc3ccccc3s2)nnc1-c1ccc2c(c1)OCO2`, the binding response (% of control) is 102% (inactive).

As for `COc1cccc(/C=N\NC(=O)C2=NNC(=O)C2C)c1O` (stereo unspecified), the binding response (% of control) is 100% (inactive).

As to `COc1cccc(CNCCc2c[nH]c3ccccc23)c1OCc1ccccc1F`, the binding response (% of control) is 131% (inactive).

For the compound `Cc1ccc(C)c(CN2CCC(CNC(=O)Nc3ccc(C)c(F)c3)CC2)c1`, the binding response (% of control) is 146% (inactive).

`Cc1onc(-c2ccccc2Cl)c1C(=O)OCC(=O)c1ccccc1`: the binding response (% of control) is 94% (inactive).

With `O=C1Nc2ccc(Br)cc2/C1=N/N=C/C1=C(N2CCOCC2)C(=C\c2ccccc2)/CC1`, the binding response (% of control) is 47% (inactive).

Take `O=C(c1cnn(-c2ccc(Cl)cc2)c1)c1ccccc1O`: the binding response (% of control) is 112% (inactive).

With `Cn1ccc(=Nc2ccc(NC(=O)c3ccc(N=c4ccn(C)c5ccc([N+](=O)[O-])cc45)cc3)cc2)cc1`, the binding response (% of control) was 152% (inactive).

For `CC1(C)OC(=O)N2CCc3ccccc3C21C` (stereo unspecified), the binding response (% of control) is 101% (inactive).

Consider `CCCCCCCCCCOC(=O)Cn1c(COc2cccc(OC)c2)[n+](C)c2ccccc21`, for which the binding response (% of control) is 257% (active).

`Cc1cccc(OCCNC(=O)CSc2ccc(C(F)(F)F)cc2[N+](=O)[O-])c1`: the binding response (% of control) is 104% (inactive).

For the compound `CCN1CCN(c2nc(Nc3cc(OC)ccc3OC)nc(Nc3cc(OC)ccc3OC)n2)CC1`, the binding response (% of control) was 148% (inactive).

In the case of `CCOC(=O)c1cc2c(nc1NC(=S)Nc1ccccc1)CC(C)(CC)OC2` (stereo unspecified), the binding response (% of control) is 101% (inactive).

On to `O=C(O)C1CCN(c2ccc([N+](=O)[O-])cc2[N+](=O)[O-])CC1`, for which the binding response (% of control) was 103% (inactive).

As to `O=C(NCC1CCCCC1)c1cc(S(=O)(=O)N2CCCCC2)ccc1N1CCOCC1`, the binding response (% of control) was 87% (inactive).

Take `C#CCOCCOCCOCCNc1nc(N2CCN(C(=O)[C@H](CCCCN)n3cc([C@@H](N)C(C)CC)nn3)CC2)nc(N2CCN(C(=O)[C@H](Cc3ccc(O)cc3)n3cc([C@@H](N)C(C)CC)nn3)CC2)n1` (stereo partly specified): the binding response (% of control) is 183% (inactive).

`CCOc1ccc(S(=O)(=O)NCCCn2ccnc2)cc1NC(C)=O`: the binding response (% of control) is 100% (inactive).

Consider `O=C(NC1CCN(Cc2ccccc2)CC1)c1ccc(Oc2cc(Cl)cc(Cl)c2)o1`, for which the binding response (% of control) is 138% (inactive).

For `Cc1cccc(-c2ncc(CN3CCC(CO)(CCCc4ccccc4)CC3)cn2)c1`, the binding response (% of control) was 131% (inactive).

As to `CCOC(=O)c1c(Cc2ccc(Cl)cc2)c[nH]c1C`, the binding response (% of control) was 105% (inactive).

For the compound `COc1cccc(NC(=S)NCCCN2CCOCC2)c1`, the binding response (% of control) was 109% (inactive).

On to `CN(C)CCCN(C(=O)COc1ccccc1)c1nc2c(Cl)cccc2s1`, for which the binding response (% of control) is 133% (inactive).

On to `O=C(Cc1cccc2ccccc12)Nc1ccc2oc(-c3ccccc3)nc2c1`, for which the binding response (% of control) is 115% (inactive).

For the compound `Cc1ccc(S(=O)(=O)NC(=O)N2CCCC(C)(C)C2)cc1`, the binding response (% of control) was 101% (inactive).

Consider `O=C(O)CC(Cc1ccccc1)C(=O)Nc1ccc([N+](=O)[O-])cc1` (stereo unspecified), for which the binding response (% of control) is 96% (inactive).

Consider `O=C(NCCC1=CCCCC1)c1ccc(Cl)c([N+](=O)[O-])c1`, for which the binding response (% of control) was 105% (inactive).

Consider `O=C(NC1CCN(Cc2ccccc2)CC1)c1cc(Br)c(Br)[nH]1`, for which the binding response (% of control) is 128% (inactive).

`Cc1c(-c2ccccc2)cn2c1-c1ccc(C)n1CC2`: the binding response (% of control) is 93% (inactive).

For `COc1ccc(C(=O)NCC(=O)N/N=C/c2ccc([N+](=O)[O-])o2)cc1OC`, the binding response (% of control) is 92% (inactive).

Regarding `CCO[C@H]1OC(C(=O)N2CCOCC2)=C[C@@H](c2ccc3c(c2)OCO3)[C@@H]1CCCO`, the binding response (% of control) is 101% (inactive).

With `NC(N)=N/N=C/c1ccc(OCc2ccc(Cl)cc2Cl)cc1`, the binding response (% of control) is 234% (active).

On to `O=C(O)CCCC(=O)Nc1ccc(Oc2cccc(C(F)(F)F)c2)nc1`, for which the binding response (% of control) was 106% (inactive).

Take `CCOC(=O)c1c(-c2ccccc2)csc1NC(=S)NC(=O)c1ccccc1`: the binding response (% of control) was 102% (inactive).

With `O=C(NCCCN1CCCCCC1)c1ccc(N2CCCC2=O)cc1`, the binding response (% of control) was 156% (inactive).

Regarding `CN(C)CCCNC(=O)/C=C/c1ccc(OCc2c(F)cccc2Cl)cc1`, the binding response (% of control) was 150% (inactive).

Regarding `O=C(CCCO)N/N=C/c1cc(Br)ccc1O`, the binding response (% of control) was 106% (inactive).

Turning to `COc1ccc(-c2[nH]ncc2CN(C)Cc2c(C)n[nH]c2C)c(OC)c1`, the binding response (% of control) was 108% (inactive).

With `CCCN(CCC)c1nc2c(C)cccn2c(=O)c1/C=C1/SC(=S)N(Cc2ccco2)C1=O`, the binding response (% of control) was 85% (inactive).

Regarding `COc1cc2c(cc1OC)CN(C(=O)c1ccc(S(=O)(=O)N3CCCCCC3)cc1)CC2`, the binding response (% of control) was 97% (inactive).

Consider `CCn1c(NC(=O)c2ccccc2)c(-c2cccs2)c(=O)c2ccccc21`, for which the binding response (% of control) is 102% (inactive).

Turning to `Cc1ccccc1OCC(=O)Nc1ccc(N2CCN(C(=O)C(C)C)CC2)c(Cl)c1`, the binding response (% of control) was 93% (inactive).

Regarding `COc1cc(NC(=S)NCc2ccco2)c(OC)cc1Cl`, the binding response (% of control) is 108% (inactive).

Turning to `CCNC(=O)CSc1nc(-c2ccccc2)cs1`, the binding response (% of control) was 99% (inactive).

For `C=CCn1c(=S)sc2c(=O)[nH]c(C)nc21`, the binding response (% of control) was 106% (inactive).

For `FC(F)(F)c1nc(-c2ccccc2)ncc1-c1nnnn1-c1ccccc1`, the binding response (% of control) is 96% (inactive).

For `O=C(c1ccco1)N1CCN(c2cccc(Cl)c2)CC1`, the binding response (% of control) was 93% (inactive).

Turning to `CC(C)(C)NC(=O)Cn1cnc([N+](=O)[O-])n1`, the binding response (% of control) is 96% (inactive).

Consider `COc1ccc(CCn2c(NN=C3CCCC3)nc3c2c(=O)[nH]c(=O)n3C)cc1`, for which the binding response (% of control) was 102% (inactive).

On to `CNC(=O)/C(=C\C=C\c1ccccc1)NC(=O)c1ccc([N+](=O)[O-])cc1`, for which the binding response (% of control) is 99% (inactive).

In the case of `CCOC(=O)c1sc2nc(C)nc(SCC(N)=O)c2c1C`, the binding response (% of control) is 102% (inactive).

Consider `CN(C)CCCNC(=O)c1cc(C(=O)Cc2ccc(Cl)cc2)c[nH]1`, for which the binding response (% of control) is 106% (inactive).

For the compound `Clc1ccc(-c2nnc(SCc3nc4ccccc4s3)o2)cc1`, the binding response (% of control) is 98% (inactive).

With `Cc1ccc(Nc2nc(CSc3nnc(-c4ccncc4)n3-c3ccccc3C)cs2)cc1`, the binding response (% of control) was 101% (inactive).

For `COc1cc(/C=C2\SC(=S)N(Nc3ncc(C(F)(F)F)cc3Cl)C2=O)cc(OC)c1OC`, the binding response (% of control) is 74% (inactive).

As to `COc1ccc(S(=O)(=O)Nc2ccc3oc(C)c(C(C)=O)c3c2)cc1`, the binding response (% of control) is 95% (inactive).

Turning to `CCCCn1c(SCC(=O)NCCc2ccc(OC)c(OC)c2)nc2c1c(=O)n(C)c(=O)n2C`, the binding response (% of control) was 103% (inactive).

`CCN(CC)CCC(c1ccc2c(c1)OCO2)c1c(OC)cc(OC)c2c(-c3ccccc3)cc(=O)oc12` (stereo unspecified): the binding response (% of control) was 134% (inactive).

With `COc1ccc(CNC(=O)C2CCN(S(C)(=O)=O)CC2)cc1`, the binding response (% of control) was 103% (inactive).

In the case of `CC1CCN(C2=NC(=O)/C(=C/c3cn[nH]c3-c3ccccc3)S2)CC1`, the binding response (% of control) was 94% (inactive).

With `Cc1c(S(=O)(=O)NCc2ccccc2)c(=O)n(C)c(=O)n1C`, the binding response (% of control) was 102% (inactive).

Regarding `CSCC[C@H](NC(=O)CCCn1nnc2ccccc2c1=O)C(=O)O`, the binding response (% of control) was 105% (inactive).

`O=c1c(/C=N/O)coc2ccc(Cl)cc12`: the binding response (% of control) was 100% (inactive).

With `CCOc1cc(C(=O)OCC(=O)Nc2cccc(C)c2)ccc1OCC(=O)N1CCOCC1`, the binding response (% of control) was 106% (inactive).

With `O=c1[nH]c(=S)[nH]c2[nH]c(=S)[nH]c12`, the binding response (% of control) was 101% (inactive).

For `FC(F)(F)c1cccc(N/N=C/c2ccccc2)c1`, the binding response (% of control) was 151% (inactive).

`COc1ccccc1NC(=S)N1CCN(c2ccc(F)cc2)CC1`: the binding response (% of control) was 100% (inactive).

In the case of `Cc1ccc(C(=O)N/C(=C/c2ccco2)C(=O)NCCc2c[nH]c3ccccc23)cc1C`, the binding response (% of control) was 101% (inactive).
